Compounds with a hit are over-represented: about 1.2% of the library has one in this group of screens.
GALK inh: blocks human galactokinase activity; P51570; Purified GALK, Kinase-Glo residual ATP luminescence; Potency, µM (doses to about 57.5 µM), inactives show top-dose activity change, negative = inhibition, usual class: inhibitors; 270,000 tested, 0.007% active
Target sequence (P51570 whole entry, looked up): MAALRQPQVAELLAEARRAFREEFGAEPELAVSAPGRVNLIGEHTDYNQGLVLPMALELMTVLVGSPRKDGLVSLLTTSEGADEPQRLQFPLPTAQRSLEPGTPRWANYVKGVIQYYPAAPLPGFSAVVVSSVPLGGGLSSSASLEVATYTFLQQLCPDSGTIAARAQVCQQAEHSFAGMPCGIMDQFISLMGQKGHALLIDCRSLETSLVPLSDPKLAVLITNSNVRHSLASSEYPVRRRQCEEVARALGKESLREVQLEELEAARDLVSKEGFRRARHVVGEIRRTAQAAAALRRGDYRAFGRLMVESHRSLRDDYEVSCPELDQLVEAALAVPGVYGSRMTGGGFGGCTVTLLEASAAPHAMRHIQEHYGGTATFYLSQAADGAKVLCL
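Kinase-Glo Plus luminescence measured ATP left after a 1 h room-temperature reaction. The reaction used 5 nM GALK, 100 uM galactose and 35 uM ATP at pH 8.0 (20 mM HEPES, 5 mM MgCl2, 60 mM NaCl, 1 mM DTT, 0.01% BSA).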
rTrxR1 inhibitor: inhibitors of rat thioredoxin reductase 1; O89049; recombinant rTrxR1, NADPH fluorescence consumption, selenite substrate; Potency, µM (top dose mostly 114 µM), for inactives: at the top dose activity change, negative = inhibition, actives largely listed as inhibitors; 390,000 tested, 1% active; AID 588453; further: nearly all actives have a fitted effect of over 65% in size
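Rat TrxR1 (90 nM in the dispensed reagent) was pre-reduced with 400 uM NADPH for 5 min at room temperature, then incubated with compound for 15 min. After 400 uM selenite was added, NADPH fluorescence (Ex 340/Em 450 nm) was followed for 8 min.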
NPSR antag: blocks cAMP signaling of the human neuropeptide S receptor | AID 1461 | Potency, µM (highest dose often 38.3 µM), for inactives: at the highest dose activity change, negative = inhibition, most hits filed as inhibitors | CHO-NPSR cells, cAMP TR-FRET, antagonist mode | Q6W5P4 | 220,000 tested, 1% active; further: nearly all actives have a fitted effect of over 50% in size
TrxR1 substrate: is turned over as a substrate by rat TrxR1; Potency, µM (highest dose often 114 µM), without a hit: at the top dose activity change, negative = substrate turnover; purified TrxR1 substrate turnover, NADPH consumption readout; 390,000 tested, 0.01% active; O89049; further: nearly all actives have a fitted effect of over 50% in size
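Rat TrxR1, dispensed at 90 nM, was prereduced with 400 uM NADPH (final) for 5 min at ~22 deg C, then incubated with compound 15 min before 400 uM selenite. A first-read NADPH fluorescence drop versus no-compound background flagged substrates.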
* marks the source's active call; other numbers are inactive results; ? = inconclusive; . = no result shown; [ ] = dose if it differs, or a comment. The call rests on the fitted dose curve; in most records, active means well fitted curve in the direction sought with a large enough effect; inconclusive means small, poorly fitted or top-dose-only effect, or another doubt; inactive means no such curve, though single readings can be large; an effect the other way counts as inactive or inconclusive. On the % scale 0 is the no-effect control and ±100 the full control effect; potency means the concentration at half of the fitted maximal effect.

SMILES | GALK inh | rTrxR1 inhibitor | NPSR antag | TrxR1 substrate
Cc1ccc(CCNC(=O)c2sc3ncccc3c2-n2cccc2)cc1 | . | 22.7%[57.1 µM] | . | 5.8%[57.1 µM]
CC(=O)CC[N+](C)(C)C | . | 2.24µM* | . | -1.9%
O=C1C=CC(=O)N1c1cccc2cccnc12 | . | 56.2µM* | . | 12.6%
CC(=O)Nc1ccc(NC(=S)NC(=O)/C=C/c2ccco2)cc1 | -2.1% | 39.8µM* | . | 2.1%
Cc1ccccc1OCC(=O)NN1C(=O)C2C3C=CC(O3)C2C1=O (stereo unspecified) | 1.4% | 31.6µM* | 15.9% | -5.3%[57.1 µM]
COc1ccc(NC(=S)Nc2ncccc2C)cc1OC | -1.0% | 2.6%[57.1 µM] | -11.9% | 2.8%[57.1 µM]
Cc1ccc(-c2nc3c(c(SCC(=O)N(C)c4ccccc4)n2)Cc2c(CO)cnc(C)c2O3)cc1 | . | ? | . | -6.5%
CCOC(=O)C1=C(C)NC(C)=C(C(=O)OCC)C1c1c(F)c(F)c(F)c(F)c1F | . | ? | . | 23.7%[57.1 µM]
Cc1nnnn1/C(=C\c1ccccc1)C(=O)OCC(=O)NC(C)(C)C | -1.7% | 50.1µM* | 2.3% | -3.1%
O=[N+]([O-])c1ccc(O)c(C=Nc2ccc3nc(-c4ccccc4)[nH]c3c2)c1 | -0.3% | ? | -19.7% | 175.8%
O=C1C=CC2(C=C1)O[C@H](Cc1ccccc1)[C@@H](Cc1ccccc1)O2 | . | 0.891µM* | . | 3.8%[11.4 µM]
CC(C(=O)O)N1C(=O)/C(=C/C=C/c2ccco2)SC1=S (stereo unspecified) | -1.9% | 14.1µM* | -16.0%[46.1 µM] | -17.6%
O=C(Nc1nnc2n1CCS2)c1ccccc1C(F)(F)F | . | 15.0%[57.1 µM] | . | -2.8%[57.1 µM]
O=C1CCCC(O)=C1Sc1ccccc1C(=O)O | 0.4% | 20.2% | 15.7% | -1.2%
Cc1ccccc1OCC(O)Cn1c(=N)n(Cc2ccccc2)c2ccccc21 (stereo unspecified) | 0.1% | 14.4% | 10µM* | 7.0%
CCC[C@H]1COCCS(=O)(=O)N1Cc1cccc(F)c1 | . | 19.0% | . | -1.2%
Nc1nc(N)c2c(OCc3ccc(C(F)(F)F)cc3)cccc2n1 | . | -0.5% | . | 20.2%
O=C(Nc1ccc(F)cc1)Nc1ccc(N2CCCC2)c(S(=O)(=O)Nc2ccccc2Cl)c1 | -1.9% | 0.2% | 10µM* | -2.9%
Cc1nc2c(-c3ccccc3)c(C)[nH]n2c(=O)c1Cc1ccc(Br)cc1 | . | -3.5% | . | -4.1%[11.4 µM]
CCCCCCCCCC[n+]1ccc(/C=C/c2c[nH]c3ccccc23)c2ccccc21 | . | ? | . | -0.5%
CC(=O)N/C(=C/c1ccccc1)c1sc2ccccc2[n+]1CCCCI | . | 44.7µM* | . | -4.6%
COc1ccc(-c2cc(OC(=O)c3ccc(Cl)cc3)c3c(C)oc(C)c3c(=O)c2)cc1 | . | 50.1µM* | . | -6.7%
O=c1cc(-c2ccc(OCc3ccccc3)cc2)oc2cc(OCc3ccccc3)cc(OCc3ccccc3)c12 | . | 39.8µM* | . | 3.9%
O=C(c1ccco1)N1CCN(Cc2csc(-c3ccccc3Cl)n2)CC1 | -4.9% | 70.8µM* | . | 0.7%
Cc1ccc(-c2ccc(/C=C3/NC(=O)NC3=O)o2)cc1[N+](=O)[O-] | 0.0% | -17.9% | -23.2% | -4.3%
SMILES | GALK inh | rTrxR1 inhibitor | NPSR antag | TrxR1 substrate
Cc1ccc(C(=O)N2CCC(C(=O)c3ccc(F)cc3)CC2)cc1 | . | 17.9%[2.29 µM] | . | 4.1%[2.29 µM]
CSc1ccccc1NC(=S)Nc1ccc(S(N)(=O)=O)cc1 | -0.7% | -21.4%[57.1 µM] | 12.7% | 3.7%[57.1 µM]
Cc1nc2c(c(=O)n1Cc1ccccc1Cl)c1nc3ccccc3nc1n2Cc1ccco1 | -5.5% | . | 12.6µM* | .
Cc1ccc(C)c(CN2C(=O)c3ccccc3S(=O)c3ccc(C(=O)N4CCN(c5ccccn5)CC4)cc32)c1 (stereo unspecified) | 1.1% | 23.8% | 7.94µM* | -4.5%
COc1ccc2nc(Nc3sc4c(c3C(N)=O)CCCC4)sc2c1 | -2.0% | 14.1µM* | -7.9% | -8.3%
CCN(C(=O)CSc1nc(C)nc2sc(C)c(C)c12)c1ccc(F)cc1 | . | 0.7% | . | -10.4%
CN1CCN(C(c2ccccn2)c2cc(Cl)c3cccnc3c2O)CC1 (stereo unspecified) | 12.9% | ? | -32.6% | -6.7%
COc1ccccc1NC(=O)CSc1ccc(-c2ccco2)nn1 | -2.7% | 50.1µM* | . | -6.7%
CCNC(=O)c1c(NC(=O)c2nc(S(=O)(=O)CC)ncc2Cl)sc2c1CCCC2 | . | 14.1µM* | . | -8.7%
COC(=O)c1cscc1S(=O)(=O)Cc1ccccc1 | -1.4% | 20µM* | . | 0.5%
Cc1cccc(N2C(=O)CC(Sc3ccccc3C(=O)O)C2=O)c1 (stereo unspecified) | 2.4% | 56.2µM* | 26.1% | -3.3%
NNC(=O)c1sc2cc(C(F)(F)F)cnc2c1-c1cccs1 | -1.9% | -1.7%[57.1 µM] | -7.7% | -4.5%[57.1 µM]
CC(=O)Nc1ccc(NC(=O)COC(=O)/C(=C/c2ccccc2)n2nnnc2C)cc1 | 5.6% | 70.8µM* | . | 1.7%
Cc1cc(C)cc(N2C(=O)CC(Sc3ccccc3C(=O)O)C2=O)c1 (stereo unspecified) | 7.6% | -82.6% | -15.3% | 6.4%[57.1 µM]
Cc1ccc(C)c(CN2C(=O)c3ccccc3S(=O)(=O)c3ccc(C(=O)N4CCN(Cc5ccccc5)CC4)cc32)c1 | . | -10.4% | . | 19.7%
CCN(CC)C(=O)Cn1cc(S(=O)(=O)CC(=O)Nc2ccccc2C)c2ccccc21 | . | 9.5% | . | 7.1%
O=C(Cc1cccs1)NC1CC(=O)N(c2cccc(F)c2)C1 (stereo unspecified) | . | 20.0%[57.1 µM] | . | 6.3%[57.1 µM]
CCOC(=O)c1cnc2ccc(C(=O)OC)cc2c1NCCCN1CCOCC1 | 2.8% | -72.8% | . | 8.3%[57.1 µM]
CCN(CCC#N)c1ccc(/C=C/c2ccnc3ccccc23)cc1 | . | 14.1% | . | -3.9%
O=C(/C=C/c1ccco1)N(Cc1ccc(Cl)cc1)C1CCS(=O)(=O)C1 (stereo unspecified) | -1.0% | 25.1µM* | -4.9% | 4.9%
CCCN(C(=O)c1cc2c(Cl)nc3ccccc3c2s1)c1cccc(C)c1 | . | 18.3% | . | -7.5%

Screening data deposited in PubChem by National Center for Advancing Translational Sciences (NCATS).
